High-throughput results: PubChem BioAssay, National Center for Advancing Translational Sciences (NCATS)
Most compounds without a hit are left out; they make up all but 11% or so of the library.
Sfp inh – blocks B. subtilis Sfp PPTase activity; AID 1490; Potency, µM, most hits filed as inhibitors; Biochemical Sfp PPTase activity, qHTS; 310,000 compounds, 3.5% hits;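 further: the enzyme is Sfp with the accession as filed and its product quenches rhodamine fluorescence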
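Step 1, compound plus 15 nM Sfp-PPTase, 15 min, room temperature. Step 2, add rhodamine-CoA (5 uM) and BHQ-2-YbbR (12.5 uM). Step 3, read 525/598 nm fluorescence at 0 and 30 min.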
Coupling enz – coupling enzyme interference in Giardia aldolase counter-screen; coupling enzyme system counterscreen, AmpLite Red fluorescence; activity change, negative = inhibition, % at 58.2 µM, hits read low; AID 2472; 290,000 compounds, 0.67% hits; in the data active means activity change below about -30%
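Counterscreen lacking aldolase: glyceraldehyde-3-phosphate coupling-enzyme reagent preincubated 10 min at RT with compound (at 57.5 uM final), then substrate/coupling system with AmpLite Red added; fluorescence read at 525/598 nm after 20 min RT.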
G9a block – G9a (human) methyltransferase inhibition. AID 504332. 350,000 compounds, 8.8% hits. G9a H3K9 monomethylation, AlphaScreen, 2 h. Q96KQ7. Potency, µM (doses to about 102 µM), actives largely listed as inhibitors; further: nearly all actives have a fitted effect of over 75% in size
Target sequence (Q96KQ7 913-1193 limits assumed): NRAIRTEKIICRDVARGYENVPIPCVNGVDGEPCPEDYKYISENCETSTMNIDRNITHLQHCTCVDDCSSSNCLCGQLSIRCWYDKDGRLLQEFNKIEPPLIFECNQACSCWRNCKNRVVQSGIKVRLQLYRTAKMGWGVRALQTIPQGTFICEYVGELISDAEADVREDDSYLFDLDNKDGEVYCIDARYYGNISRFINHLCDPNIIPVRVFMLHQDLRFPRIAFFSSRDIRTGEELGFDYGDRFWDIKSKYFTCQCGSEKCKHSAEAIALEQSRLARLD
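Signal arises when biotinylated H3K9 peptide, once monomethylated, bridges streptavidin donor and antibody-captured acceptor beads. Enzyme at 20 nM was preincubated 15 min with test compounds; peptide 500 nM and SAM 20 uM then reacted for 2 h.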
Tau FP inhib – tau fibrillization inhibition (FP) | P10636 | K18 P301L tau heparin fibrillization, Alexa594 FP, 6 h | Potency, µM (highest dose often 57.7 µM), usual class: inhibitors | 280,000 compounds, 0.39% hits | AID 1468; further: nearly all actives have a fitted effect of over 55% in size
Target sequence (P10636 561-689 P618L limits assumed): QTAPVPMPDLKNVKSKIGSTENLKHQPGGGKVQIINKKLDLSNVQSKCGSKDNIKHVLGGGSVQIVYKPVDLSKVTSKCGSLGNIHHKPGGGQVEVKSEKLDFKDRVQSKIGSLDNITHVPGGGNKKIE
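Steps: dispense K18 P301L tau (15 uM plus 0.24 uM Alexa 594 tracer, final) in pH 7 sodium acetate; add compound; add heparin (20 uM final); incubate 6 hr, 37 C; add ThT (30 uM final); after 1 hr ambient, read FP.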
Tau fluor counter – counter-screen for tau fibril formation inhibitors; tau K18 P301L Alexa594 fluorescence, heparin fibrillization; Potency, µM (series often up to 57.7 µM); 280,000 compounds, 0.93% hits; AID 1463; further: nearly all actives have a fitted effect of over 55% in size
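Human tau K18 P301L (15 uM unlabeled, 0.24 uM Alexa 594-labeled) in 100 mM sodium acetate pH 7 with 20 uM heparin, 6 hr at 37 C. ThT 30 uM added, 1 hr ambient; Alexa 594 FP and total fluorescence read at 555/632 nm.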
Tau fibril ThT – inhibitors of human tau fibril formation, thioflavin T binding. 270,000 compounds, 2.1% hits. Potency, µM (titrated, usually from 57.4 µM), usual class: inhibitors. AID 1460. P10636. recombinant tau K18 P301L (four-repeat tau fragment), heparin-induced fibrillization, ThT fluorescence; further: nearly all actives have a fitted effect of over 55% in size
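In this qHTS, human K18 P301L tau is incubated with compound and heparin for 6 hr at 37 C, and Thioflavin T fluorescence then reports fibril load.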
Hits are given with their value; - = inactive; ? = inconclusive; . = not tested or not shown; ! = not active in a repeat; [ ] = another dose, or the depositor's remark. Unless noted, the call rests on the fitted dose curve; in most records, active means well fitted curve in the direction sought with a large enough effect; inconclusive means small, poorly fitted or top-dose-only effect, or another doubt; inactive means no such curve, though single readings can be large; an effect the other way counts as inactive or inconclusive.

SMILES	Sfp inh	Coupling enz	G9a block	Tau FP inhib	Tau fluor counter	Tau fibril ThT
COc1ccc(N2CCN(CC(O)COCc3ccccc3)CC2)cc1 (stereo not given)	-	-	39.8µM	-	-	-
NCCCC[C@@H]1NC(=O)[C@H](CCC(=O)O)NC(=O)c2cc([N+](=O)[O-])cc(I)c2OCC[C@@H](C(N)=O)NC1=O	-	-	31.6µM	-	-	-
CCCc1cc(=O)oc2c(CN3CCCC3)c(O)c(Cl)cc12	-	-	-	-	-	-
Cc1[nH]n(-c2ncc(-c3ccc(Cl)cc3)s2)c(=O)c1C(c1ccc(Cl)cc1)C(C#N)C#N (stereo not given)	?	-	?	39.8µM	?	11.2µM
O=C(O)CP(=O)(O)O	-	-	13µM!	-	-	-
CN1/C(=C\C=C2/SC(=S)NC2=O)C(C)(C)c2ccccc21	?	-	7.94µM	-	?	3.55µM
O=C(O)c1ccc2cc(-c3ccc(O)c(C45CC6CC(CC(C6)C4)C5)c3)ccc2c1	-	-	.	?	?	28µM
CCN(CC)c1cc(C)c2cc(NC(=O)c3ccc(Br)o3)ccc2n1	?	-	56µM	?	?	?
O=C(O)c1ccc2[nH]c3c(c2c1)CCCC3	-	-	-	.	.	.
CCCCNC(=O)C1=C(N)C(C(=O)Nc2ccc(C)c(S(=O)(=O)N3CCCCC3)c2)SC1=Nc1ccc(C)cc1C (stereo not given)	-	-	-	-	?	-
CCc1cccc(C)c1Nc1nn2c(=O)c3ccccc3nc2s1	.	.	7.08µM	-	-	-
COCCCNC(=O)C1CCCN(S(=O)(=O)c2ccc3c(c2)oc(=O)n3C)C1 (stereo not given)	.	.	-	-	-	-
COC(=O)c1ccccc1NC(=O)c1ccc(COc2cccc3ccccc23)o1	56.2µM	-	?	-	-	-
Cc1cccc(N=C2NC(=O)/C(=C3/C(=O)N(C)c4ccccc43)S2)c1C	-	-	?	-	?	10µM
COc1ccc(OC)c(CN2CCN(Cc3cccc4ccccc34)CC2)c1	?	-	4µM	-	-	-
CC(C)CS(=O)(=O)C1=NSC2=NC(=O)/C(=C\c3ccc(OC(=O)c4ccco4)cc3)C(=N)N21	-	.	.	.	.	.
CC(c1ccccc1)N1CCc2[nH]c(=S)[nH]c(=O)c2C1 (stereo not given)	?	-	40µM	-	-	-
CC(C)CCNC(=O)c1ccc2c(c1)nc1n2CCCCC1	.	.	-	-	-	-
CC(C)C[C@H](NC(=O)[C@H](Cc1ccccc1)n1c(=O)[nH]c2ccccc2c1=O)C(=O)N1CCC[C@H]1C(=O)O	-	-	.	.	.	.
CCOC(=O)c1ccc(N2C(=O)c3[nH]nc(-c4ccc(OC)cc4)c3C2c2cccc(O)c2)cc1 (stereo not given)	.	.	-	16µM	?	?
CCCCn1c(N)c(N(CC(C)C)C(=O)CSC(C)C(=O)Nc2cc(C)on2)c(=O)[nH]c1=O (stereo not given)	.	.	56µM	.	.	.
CN(Cc1ccco1)c1ncnc2ccc(-c3ccccc3C#N)cc12	-	-	-[0.501 µM]	.	.	.
CCNC(=O)c1ccc(CSc2ccc(Cl)cc2)cc1	-	-	-	-	-	?
O=[N+]([O-])c1ccccc1OCCN1CCCC1	-	-	?	.	.	.
CNC(=S)N(CCc1c(C)[nH]c2ccc(OC)cc12)Cc1cc(OC)c(OC)c(OC)c1	-	-	50µM	-	?	?
SMILES	Sfp inh	Coupling enz	G9a block	Tau FP inhib	Tau fluor counter	Tau fibril ThT
CC1CCCN(CCCOc2ccc([N+](=O)[O-])cc2)C1 (stereo not given)	-	-	8.9µM	-	-	-
CCC(=O)Nc1cccc(-c2cn3c(C)csc3n2)c1	.	.	-	-	-	?
CC(C)CN1C(=O)/C(=C/c2c(N3CCc4ccccc4C3)nc3ccccn3c2=O)SC1=S	-	-	35µM	?	-	?
COc1ccc(C(c2oc(CO)cc(=O)c2O)c2oc(CO)cc(=O)c2O)cc1	?	-	14.1µM	-	-	-
Cc1nc2scc(-c3cccs3)c2c(=O)[nH]1	44.7µM	-	?	-	-	-
O=C(NC(=S)Nc1ccc(N2CCOCC2)cc1)c1ccc2c(c1)OCCO2	-	-	10µM	-	?	?
COc1cccc(/C=N/NC(=O)CCC(=O)Nc2ccc(Br)cc2)c1	-	-	-[2.33 µM]	.	.	.
Cn1c(=O)c2c(ncn2CC(=O)Nc2cccc(Cl)c2Cl)n(C)c1=O	.	.	-	-	-	-
Cc1ccc(/C=N/n2c(C)nnc2C)o1	-	-	-	-	-	-
